TPT1 inh = Candida albicans TPT1 enzyme inhibitors, primary screen, biochemical, fluorescence polarization; tRNA 2'-phosphotransferase TPT1 (Candida albicans SC5314); recombinant caTPT1, FP RNA substrate dephosphorylation; inhibition, % at 5 µM; 300,000 compounds, 0.81% hits; AID 1962, 2009;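 active = inhibition above the mean of all tested compounds plus 3 SD, set per screening campaign, cut at about 24% in these data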;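 also: plate controls were DMSO alone for no effect and ferristatin control at 100 nM for full effect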
Rpn11 block = Rpn11 (PSMD14) deubiquitinase inhibitors, primary screen, biochemical, fluorescence polarization, uHTS; human 26S proteasome, Ub4-pepOG fluorescence polarization; 20S core pre-blocked with epoxomicin; inhibition, % at 20 µM; 360,000 compounds, 0.59% hits; AID 588493, 2011;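 active = inhibition at 20 µM, scaled to each plate's controls, above about 33%, limit read from the data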
HNF4A DNA FP = change in binding of human HNF4A to DNA, primary screen, biochemical, fluorescence polarization, FITC-DNA; Hepatocyte nuclear factor 4-alpha (Homo sapiens), P41235; 1 h; activity change, % at 10 µM; 360,000 compounds, 0.3% hits; AID 1224865, 2016; in the data active = activity change above about 30%, passing the limit was not always enough
Myeloid diff 2 = induction of myeloid progenitor differentiation, primary screen, cell-based, flow cytometry, MLPCN library; ER-HoxA9 myeloid progenitors, lysozyme-GFP differentiation; calls only at 10 µM; 360,000 compounds, 1% hits;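 active = normalized GFP-positive differentiation at or above the plate's own cutoff, the solvent-only control mean plus 3 SD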;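 also: cells exposed to compound for four days before flow analysis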
Rpn11 confirm = Rpn11 (PSMD14) deubiquitinase inhibitors, confirmation, biochemical, fluorescence polarization, single concentration | shares compounds with Rpn11 block | purified human 26S proteasome, Ub4-pepOG fluorescence polarization; proteasome pretreated with epoxomicin | inhibition, % at 20 µM | 1,900 compounds, 29% hits
MMP-2 inh = MMP-2 enzyme inhibition, confirmation, counter-screen for RPN11 inhibitor project, biochemical, fluorescence, single concentration. inhibition, % at 20 µM. recombinant MMP-2, FRET peptide cleavage fluorescence. 1,900 compounds, 4% hits. shares compounds with Rpn11 block;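 also: human MMP-2 activated beforehand with APMA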
Target sequence (P08253 whole entry, looked up): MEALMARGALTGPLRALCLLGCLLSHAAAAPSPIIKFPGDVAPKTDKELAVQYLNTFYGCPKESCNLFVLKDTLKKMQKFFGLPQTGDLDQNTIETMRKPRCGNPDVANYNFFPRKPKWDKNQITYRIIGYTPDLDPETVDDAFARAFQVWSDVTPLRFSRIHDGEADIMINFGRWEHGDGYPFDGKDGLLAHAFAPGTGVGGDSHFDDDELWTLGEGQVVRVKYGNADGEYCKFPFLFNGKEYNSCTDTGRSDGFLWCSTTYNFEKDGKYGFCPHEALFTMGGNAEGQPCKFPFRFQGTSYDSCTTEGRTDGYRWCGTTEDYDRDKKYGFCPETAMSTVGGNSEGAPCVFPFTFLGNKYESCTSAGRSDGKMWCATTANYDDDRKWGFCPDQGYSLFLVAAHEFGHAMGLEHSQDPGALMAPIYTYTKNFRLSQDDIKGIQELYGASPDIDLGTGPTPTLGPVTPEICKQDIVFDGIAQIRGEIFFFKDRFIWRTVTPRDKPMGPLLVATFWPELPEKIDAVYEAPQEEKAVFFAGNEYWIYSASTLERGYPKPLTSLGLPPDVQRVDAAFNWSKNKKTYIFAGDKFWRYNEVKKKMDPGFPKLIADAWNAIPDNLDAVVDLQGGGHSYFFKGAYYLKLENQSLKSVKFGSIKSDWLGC
Thrombin FP = bovine thrombin protease inhibition, confirmation, counter-screen for Rpn11 inhibitor project, biochemical, fluorescence polarization, single concentration; 1,900 compounds, 13% hits; bovine thrombin cleavage of Ub4-pepOG; inhibition, % at 20 µM; shares compounds with Rpn11 block; AID 602333, 2012;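 active = mean inhibition at least 40% at 20 µM, or signal 3 deviations below plate average, so some actives read negative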;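 also: plate controls were thrombin with DMSO for no effect and buffer wells lacking thrombin for full effect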
Myeloid diff CP1 = inducers of myeloid progenitor differentiation, confirmation, cell-based, GFP/Mac1 flow cytometry, cherry pick 01 | 2,300 compounds, 2% hits | ER-HoxA9 myeloid progenitors, GFP/Mac1 double-positive flow | shares compounds with Myeloid diff 2 | calls only;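 active = share of green or green-and-red cells above 9 and 9% in run 1 or 4 and 3% in run 2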
GFP autofluor = counter-screen for myeloid differentiation promoters: compound fluorescence | ER-HoxA9 myeloid progenitors, no estrogen, GFP autofluorescence flow cytometry; vehicle wells 0%, positive control 100% | fluorescence response, % (concentration not given with the values) | 2,300 compounds, 7.4% hits | shares compounds with Myeloid diff 2;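 active = over 5% cells positive for green fluorescent reporter, or over 2% positive for both it and APC stain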;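 also: range taken on the double positive population between DMSO and positive control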
HNF4A confirm = change in HNF4A binding to DNA, retest, confirmation, biochemical, fluorescence polarization, FITC-DNA; shares compounds with HNF4A DNA FP; 1 h; activity change, % at 12.5 µM; 210 compounds, 99% hits; call rule not given here
* hit, by the source's call; i = inactive; ? = inconclusive; . = no result given; + = active, no number; ! = a repeat was not active. The list is not random: actives were taken first. Their share in the collection is about 2.1%. Rule as the data show it, unless noted: active = inhibition above about 40%; inactive = the rest.

SMILES	TPT1 inh	Rpn11 block	HNF4A DNA FP	Myeloid diff 2	Rpn11 confirm	MMP-2 inh	Thrombin FP	HNF4A confirm	others
O=C(N/N=C\CCc1ccccc1)c1ccco1	-1.6	-6.0	1.8	i	.	.	.	.	Myeloid diff CP1=i;GFP autofluor=0.3
COc1ccc(Cn2c(C)nc3c(c2=O)c2nc4ccccc4nc2n3Cc2ccco2)cc1	.	+	-52.9	i	26.9	4.3	-0.8	.	Myeloid diff CP1=i;GFP autofluor=0.0
COc1ccc(-c2ccc3sc4ccccc4c(=O)c3c2)cn1	-2.5	123.8*	12.7	i	1.9	-10.0	-9.2	.
COc1cccc(N(CC(=O)NCCSCc2ccc(Cl)cc2)S(C)(=O)=O)c1	-1.1	0.3	2.0	i	.	.	.	.
C[C@@H]1CN([C@@H](C)CO)C(=O)CCCn2cc(nn2)CO[C@H]1CN(C)S(=O)(=O)c1ccc(Oc2ccccc2)nc1	.	-3.4	-0.2	i	.	.	.	.
CC1=C(C(=O)N2CCCCCC2)CC(CC(=O)NCc2cccs2)C(=O)N1Cc1ccccc1 (stereo not given)	.	-1.2	-2.7	i	.	.	.	.
Cc1ccc[n+](-c2nc3ccccc3nc2C(=C=[N-])C#N)c1	14.5	49.3*!	59.7*	i	11.6	-2.8	3.4	42.1*
O=[N+]([O-])c1cccc(C2CC(c3ccccc3)=NN2c2ccccc2)c1 (stereo not given)	-1.4	-0.7	-3.3	i	.	.	.	.
Cc1oc(-c2ccccc2Cl)nc1CN1CCCC1c1ccc(F)cc1 (stereo not given)	3.5	10.4	7.4	i	.	.	.	.
CC(=O)c1c(O)c(C)c(O)c2c1OC1=CC(=O)C(C(C)=O)C(=O)[C@@]12C (stereo not given in full)	.	111.0*	65.4*	i	120.4*	-21.9	108.6*	56.7*
COCCNC(=O)C1(C)Cc2c(-c3ccc4c(c3)OCO4)ccnc2O1 (stereo not given)	.	-6.5	-4.6	i	.	.	.	.
CN(C)c1ccc(/C=C(\C#N)C(=O)OCC(=O)N(C)C2CCS(=O)(=O)C2)cc1 (stereo not given)	.	78.2*	41.7*	i	61.0*	-4.8	56.4*	75.2*
CCCCN1C(=O)/C(=C2/Sc3ccccc3N2C)S/C1=N\c1ncn[nH]1	20.8	66.5*	45.5*	i	96.7*	-52.4	62.4*	75.1*
CCOC(=O)CSc1cccc2cccnc12	-2.0	62.7*	-2.5	i	12.3	-32.5	-10.3	.
CCOC(=O)N1CCN(C(=O)c2ccc(CN(c3ccccc3)S(C)(=O)=O)cc2)CC1	6.0	2.6	-0.5	i	.	.	.	.
COCC(C)n1c(C)cc(C(=O)COC(=O)c2c(NC(C)=O)sc(C)c2C)c1C (stereo not given)	-2.9	48.9*	37.4*	i	-11.4	-184.1	-22.9	50.8*
N#Cc1c2nc3ccccc3nc2n2cc(NC(=O)c3ccc(F)cc3)ccc12	.	-28.9	-45.0	i	.	.	.	.	Myeloid diff CP1=i;GFP autofluor=2.8
CC(C)Cc1nc(SCC(=O)NCC2CCCO2)c2c(=O)n(C)c(=O)n(C)c2n1 (stereo not given)	-0.8	-8.6	-0.6	i	.	.	.	.
O=C(CCc1ccccc1)Nc1ccc(NC(=O)c2ccco2)cc1	-2.4	-2.9	3.5	i	.	.	.	.
CCC(C)Sc1ccc(-c2nc3cc(C)ccn3c2NC2CCCCC2)cc1 (stereo not given)	.	115.1*	44.6*!	+	8.7	-43.3	-2.5	.	Myeloid diff CP1=+;GFP autofluor=3.8
C=CCSC1=N/C(=C\c2cc(OCC)c(OC(C)=O)c([N+](=O)[O-])c2)C(=O)S1	0.4	-3.5	-0.9	i	.	.	.	.
COc1ccc(CC(=O)Nc2ccc(-c3nnc(-c4ccccc4)o3)cc2)cc1OC	0.6	69.0*	36.4*	i	22.1	14.0	-17.1	72.8*
Cc1ccc(-c2nc(NC(=O)CSc3cc(C)c4ccccc4n3)ns2)cc1	-3.7	+	161.6*	i	-0.9	-6.4	26.9	94.1*
COc1ccc2nc(C)cc(N/N=C/c3ccc(F)cc3)c2c1	1.4	69.4*	-3.1	?	3.5	-27.4	-41.5	.
COCCNC(=O)C1CCCN(Cc2ccc(C)cc2)CC1 (stereo not given)	.	4.5	0.8	i	.	.	.	.
SMILES	TPT1 inh	Rpn11 block	HNF4A DNA FP	Myeloid diff 2	Rpn11 confirm	MMP-2 inh	Thrombin FP	HNF4A confirm	others
C=CCN1C=C/C(=C\C=C(C#N)C#N)c2ccccc21	15.7	103.1*	94.4*	+	89.9*	-36.9	89.2*	111.2*	Myeloid diff CP1=i;GFP autofluor=1.0
COc1cc(/C=C/C(=O)O)cc(Br)c1O	-1.2	0.4	2.4	i	.	.	.	.
Cc1ccc(C(C(=O)NC(C)(C)C)N(Cc2ccccc2)C(=O)c2snc(C(N)=O)c2N)o1 (stereo not given)	3.0	0.3	0.4	i	.	.	.	.
C=CCCC(=O)N1C[C@H]2CON(C)[C@H]2C[C@H]1c1ccc(N2CCCCC2)cc1	.	50.7*	42.7*	i	56.3*	10.1	44.8*	45.2*
O=C(Oc1ccc(Cl)c2cccnc12)c1cccc([N+](=O)[O-])c1	-0.6	3.8	0.7	i	.	.	.	.
COc1cccc(OC(C)c2ccnc3nc(/N=C/N(C)C)nn23)c1 (stereo not given)	0.2	-2.2	2.3	i	.	.	.	.	Myeloid diff CP1=i;GFP autofluor=1.0
CC(C)N1CCc2c(sc(NC(=O)c3nc4ccccc4s3)c2C(N)=O)C1	19.1	61.2*	18.3	+	22.2	4.8	10.4	.	Myeloid diff CP1=i;GFP autofluor=1.3
C/C(=N\NC(=O)c1ccc(OC2OCCOC2Oc2ccc(C(=O)N/N=C(\C)c3ccncc3)cc2)cc1)c1ccncc1 (stereo not given)	1.6	+	156.7*	i	191.7*	-489.0	50.8*	203.7*
